The source of these data is ChEMBL document CHEMBL1157539, “Thousands of chemical starting points for antimalarial lead identification” (Nature, 2010).

In all, about 13,000 compounds were measured (“IFI”: median about 4, highest 2% from about 17 on). Only a selection was taken, and the highest values are over-represented in it overall.

This test in a line: GSK_TCMDC: Inhibition Frequency Index (IFI). The number of non-kinase HTS assays where a compound showed > 50 % inhibition, expressed as a percentage of the number of such assays in which the compound was tested. In kind it is functional.
`N=C(N)Nc1nc(-c2ccc(NC(=N)N3CCC[C@H]3CN3CCCC3)cc2)cs1` came in with an IFI of 2.17%.
In the case of `O=C1c2cc(I)ccc2SC1c1ccccc1` (stereo unspecified) it was 1.43%; in that of `CCCCOC(=O)c1ccc(NC(=O)Nc2ccc(Cn3ncc(N4CCCNCC4)c(Cl)c3=O)cc2)cc1`, 5.97%; in that of `CCN(CCCN1CCCCC1)c1cc(C)nc(Nc2ccc(C)cc2)n1`, 2.56%.
`COc1cc(NC(=O)Nc2ccc([N+](=O)[O-])cc2OC)c(OC)cc1Cl` registered an IFI of 1.83%.
As for `O=C(Nc1ccc(C(F)(F)F)cc1)NC1CCN(CCCCCNC(=O)C2CC2c2ccc(Cl)c(Cl)c2)CC1` (stereo unspecified), the figure is 11.1%; as for `O=C(Cn1cc(C(F)(F)F)cc(Cl)c1=O)N1CCN(S(=O)(=O)c2ccc(Cl)cc2)CC1`, 0%.
In the case of `Cc1cc(OCCCn2ccnc2)ccc1-c1csc(/N=C(\N)NCc2ccccc2)n1` it was 5%.
In the case of `CN(C)c1ccc(OCCCCCCOc2ccccc2)cc1` it was 0.72%.
Compound `N=C(N)NC(=O)Nc1ccc(Cl)c(Cl)c1` showed an IFI of 1.52%.
As for `CCn1c(-c2nonc2N)nc2c(-c3cccc(Cl)c3)ncc(OCCCNCc3cnc(C)nc3N)c21`, the figure is 7.62%; as for `COc1ccc(NC(=O)Nc2ccc(Nc3nc(C)cc(N4CCCC4)n3)cc2)cc1`, 11.8%; as for `COc1cccc(-c2cccc(-c3ccc(NC(=O)c4ccc([N+](=O)[O-])o4)cc3)n2)c1`, 9.52%.
For `COc1ccccc1CN1CCC(CNC(=O)c2cc(-c3ccc(N(C)C)cc3)cs2)C1` (stereo unspecified), the IFI stood at 13.7%.
In the case of `CN1CCN(CCCN(Cc2cccc(-c3ccc(CNCCc4ccccc4)cc3)c2)C(=O)c2cccs2)CC1` it was 11.3%; in that of `Cc1[nH]c(C)c(-c2ccc(-c3ccccc3C(F)(F)F)nc2)c(=O)c1Br`, 0.92%; in that of `CCCCCc1ccc(NC(=O)Nc2ccc(Cn3ncc(N4CCCNCC4)c(Cl)c3=O)cc2)cc1`, 9.09%.
In the case of `COc1cc2cc(C(=O)Nc3ccccc3)c(N)nc2cc1OC` it was 1.28%.
As for `O=[N+]([O-])c1ccc(CNCCCCCCNCc2ccc([N+](=O)[O-])c3ccccc23)c2ccccc12`, the figure is 10.3%.
For `COc1cc(F)c2nccc([C@@H](O)CN3CCC(NCc4cc5c(cc4F)OCCO5)CC3)c2c1`, the IFI turned out to be 1.59%.
For the compound `Cc1cc(N)nc2ccc(-c3ccc(CN)cc3)cc12`, the IFI was determined as 4.83%.
As for `CCCCNS(=O)(=O)c1ccc(NC(=O)c2cc([N+](=O)[O-])ccc2Cl)cc1`, the figure is 5.17%.
In the case of `N#Cc1cc(C(=O)c2cc(Cl)ccc2O)cn(-c2cccc(C(F)(F)F)c2)c1=O` it was 7.44%; in that of `COc1c(Br)cc(Br)cc1-c1ccc(CN2C3CCCC2CCC3)[nH]1`, 6.82%; in that of `N#CCOc1c(C2CCN(CCCCNC(=O)c3ccc(-c4ccc(C(F)(F)F)cc4)cc3)CC2)ccc2c1CCCC2`, 7.08%.
In the case of `Oc1ccc(CCNc2nc(NCCCOc3cccc(-c4ccccc4)c3)nc(N3CCNCC3)n2)cc1` it was 18.8%; in that of `CCOc1ccc2[nH]c(C)cc(=NN=Cc3ccccc3)c2c1`, 1.53%; in that of `COc1cccc(Nc2nccc(-c3c(-c4cccc(NC(=O)c5c(F)cccc5F)c4)nn4ccccc34)n2)c1`, 4.39%.
For the compound `COC(=O)c1cccc(CNCc2ccc(-c3ccc(-c4nc5cc(C(F)(F)F)ccc5[nH]4)s3)cc2)c1`, the IFI came to 11.5%.
As for `O=C(NC1CCN(CCCc2ccccc2)CC1)c1ccc(-c2cccc(C(F)(F)F)c2)s1`, the figure is 17.2%; as for `CC1(C)NC(N)=NC(=N)N1OCCCCOc1ccccc1`, 2.17%.
As for `CCCCOc1cc(CNCCCCCCNCc2cc(OCCCC)cc3ccccc23)c2ccccc2c1`, the IFI was 12.5%.
Turning to `N#Cc1ccc(-c2ccc(C(=O)NCCCCN3CCC(c4ccc5c(c4OCC(N)=O)CCCC5)CC3)cc2)cc1`, the IFI is 3.54%.
As for `CC(CN(C)C)C(=O)Nc1cccc(-c2cccc(-c3nc4ccccc4[nH]3)c2)c1` (stereo unspecified), the figure is 5.41%; as for `Oc1ccc(CCNc2nc(NCc3ccc4cc(Cl)ccc4c3)nc(N3CCNCC3)n2)cc1`, 17.2%.
`Cc1ccccc1CCNC(=O)c1ccc(N2CCN(c3ccncc3)CC2)nc1` gave an IFI of 2.08%.
In the case of `COc1ccc(NS(=O)(=O)c2ccc(C(=O)Nc3ccc(OC(F)(F)F)cc3)cc2)cc1N1CCN(CC2CC2)CC1` it was 8.49%; in that of `Nc1ccc(-c2ccc(NC(=O)Nc3cc(C(F)(F)F)ccc3F)cc2)cn1`, 1.32%; in that of `CCCOc1ccc2ccccc2c1CNCCCCCCNCc1c(OCCC)ccc2ccccc12`, 17.6%.
In the case of `CN(C)c1nc(NCc2ccccc2)nc(N/N=C/c2cc([N+](=O)[O-])ccc2O)n1` it was 6.16%; in that of `Cc1cccc2nc(-c3ccc(-c4ccc(NC(=O)Nc5ccc(Cl)cc5)cc4)s3)[nH]c12`, 5.94%.
As for `COc1ccccc1CCNc1ncnc2c1[nH]c1ccc(F)cc12`, the figure is 20.5%; as for `O=C(Nc1ccc(F)c(C(F)(F)F)c1)NC1CCN(CCCCCNC(=O)C2CC2c2ccc(Cl)c(Cl)c2)CC1` (stereo unspecified), 18.5%; as for `Oc1c(C(Nc2nc3ccccc3s2)c2ccc(OC(F)F)cc2)ccc2cccnc12` (stereo unspecified), 9.4%.
Take `Cc1cc(=NN=Cc2ccc(Cl)cc2)c2ccccc2[nH]1`: the IFI came out at 0.7%.
In the case of `O=C(NC1CCN(Cc2ccsc2)CC1)c1ccc(-c2cccc(C(F)(F)F)c2)s1` it was 16.7%; in that of `CCOC(=O)c1cccc(NC(=O)Nc2cccc(-c3ncc(OCCCN)c4c3nc(-c3nonc3N)n4CC)c2)c1`, 16.5%.
In the case of `CS(=O)(=O)NCCCNCc1ccc(-c2ccc(-c3nc4cc(C(F)(F)F)ccc4[nH]3)cc2)cc1` it was 5.94%.
As for `O=C(c1cccc(Br)c1)N1CCN(c2ccc([N+](=O)[O-])c(NC3CC3)c2)CC1`, the figure is 4.2%; as for `COc1ccc(CON2C(=N)N=C(N)NC2(C)C)cc1OC`, 1.47%; as for `C[C@@]12C[C@@H](Nc3nc(NCCc4ccc(O)cc4)nc(N4CCNCC4)n3)C[C@@H](C1)c1cccc(Cl)c1O2`, 20.9%.
`CCOc1ccc2c(=NN=Cc3ccccc3OC)cc(C)[nH]c2c1`: the IFI was determined as 3.62%.
As to `Cc1cc(N)c2cc(NC(=O)c3ccc4ccccc4c3)ccc2n1`, the IFI came out at 6.08%.
As for `O=C(c1ccc([N+](=O)[O-])o1)N1CCC(Cc2ccc(C(F)(F)F)cc2)CC1`, the figure is 9.52%; as for `CCc1c(C(=O)NC2CCC(N3CCC(c4ccccc4C)CC3)CC2)[nH]c2ccc(Br)cc12` (stereo unspecified), 15.8%.
As for `O=S(=O)(Nc1cccc(CCN2CCCCC2CCN2CCCC2)c1)c1ccc2ccccc2c1` (stereo unspecified), the figure is 13.1%.
